The sample as a whole holds a higher share of hits than the screen did.
RGS12 GoLoco inh: RGS12 GoLoco-Gai1 interaction inhibition; P63096; Gai1:RGS12 GoLoco peptide FP, rhodamine, 10 min; Potency, µM (titrated, usually from 61.6 µM), for inactives: top-dose activity, negative = inhibition, most hits filed as inhibitors; 230,000 compounds, 0.44% hits; AID 880; active means well fitted inhibition curve with a large enough effect, not every such curve was filed as active; inactive means no such curve, though single readings can be large or run the other way; further: on the % scale 0 is the no-effect control and ±100 the full control effect; nearly all actives have a fitted effect of over 30% in size
IMPase Li cell: IMPase inhibition in cells with lithium potentiation; Potency, µM (titrated, usually from 59.4 µM), for inactives: top-dose activity, negative = IMPase inhibition, most hits filed as inhibitors; CHO-M1 cells, IP1 TR-FRET (IP-One), carbachol + lithium; AID 1457; 210,000 compounds, 0.35% hits;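 further: IP1 builds up when IMPase is blocked and the TR-FRET signal falls; plate controls were basal vehicle for no effect and high inhibitor control for full effect; nearly all actives have a fitted effect of over 50% in size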
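CHO-M1, 2000 cells/well, 16–30 h culture; cpd + low Li+, 30 min 37C; lysis with d2-IP1/Eu-anti-IP1 Ab, 10 min RT; TR-FRET 665/620 ratio and 620 channel; AC50 via Hill.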
MBNL1 CUG block: MBNL1-poly(CUG) RNA binding inhibition | 280,000 compounds, 0.036% hits | TR-FRET MBNL1-His/biotin-(CUG)12 binding, 665/545 ratio | Potency, µM (series often up to 57.5 µM), for inactives: top-dose activity change, negative = inhibition, most hits filed as inhibitors | AID 2675; active means well fitted inhibition curve with a large enough effect in the signal ratio, with a control signal flat, not every such curve was filed as active; inconclusive means small, poorly fitted or top-dose-only effect, or effect the other way, or a change in a side signal; inactive means no such curve, though single readings can be large or run the other way; the % refers to the signal ratio; further: on the % scale 0 is the no-effect control and ±100 the full control effect
Target sequence (Q9NR56 whole entry, looked up): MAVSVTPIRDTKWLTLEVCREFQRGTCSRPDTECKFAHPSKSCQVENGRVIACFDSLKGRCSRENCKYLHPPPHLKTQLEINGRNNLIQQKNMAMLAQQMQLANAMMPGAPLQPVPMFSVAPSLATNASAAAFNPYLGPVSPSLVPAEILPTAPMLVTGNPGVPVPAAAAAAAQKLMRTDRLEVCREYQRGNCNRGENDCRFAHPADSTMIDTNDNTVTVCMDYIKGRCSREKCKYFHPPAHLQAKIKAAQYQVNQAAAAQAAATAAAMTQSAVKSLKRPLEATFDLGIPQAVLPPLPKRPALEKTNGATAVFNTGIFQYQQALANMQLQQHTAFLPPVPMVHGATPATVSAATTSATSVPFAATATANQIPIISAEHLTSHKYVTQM
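Compounds (final 92 nM to 58 uM) are added to His-tagged MBNL1 and biotin-(CUG)12, then terbium anti-His antibody and streptavidin-XL665 (5 nM final). After 60 min at room temperature, the 665/545 nm ratio is read.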
Tb PFK inh-1: inhibitors of T. brucei phosphofructokinase. O15648. T. brucei PFK, ADP-Glo luminescence. Potency, µM (top dose mostly 57.5 µM), for inactives: at the highest dose activity, negative = inhibition, usual class: inhibitors. 330,000 compounds, 0.17% hits. AID 485367;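 further: 0% = uninhibited 1x PFK enzyme wells and -100% = no-enzyme wells; nearly all actives have a fitted effect of over 60% in size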
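ADP-Glo luminescence quantified ADP after 45 min at room temperature, with 1.25 nM T. brucei PFK, 0.1 mM ATP and 0.5 mM fructose-6-phosphate in pH 8.0 TEA buffer. qHTS titrations up to 57 µM; curves classified by quality.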
NPSR antagonist: antagonists of human neuropeptide S receptor cAMP signaling; 220,000 compounds, 1% hits; Q6W5P4; AID 1461; CHO-NPSR cells, cAMP TR-FRET, antagonist mode; Potency, µM (top dose mostly 38.3 µM), for inactives: top-dose activity change, negative = inhibition, most hits filed as inhibitors; further: on the % scale 0 is the no-effect control and ±100 the full control effect; nearly all actives have a fitted effect of over 50% in size
TbPFK ATP: orthogonal confirmation of T. brucei phosphofructokinase inhibitors; AID 504636; Potency, µM (titrated, usually from 57.5 µM), for inactives: at the top dose inhibition; shares compounds with Tb PFK inh-1; Tb PFK enzyme, ATP depletion, Kinase-Glo Plus luminescence; 1,100 compounds, 47% hits; calls by dose curve; further: nearly all actives have a fitted effect of over 60% in size
Tb PFK inh-2: validation of T. brucei phosphofructokinase inhibitors; shares compounds with Tb PFK inh-1; 1,100 compounds, 41% hits; AID 504637; purified T. brucei PFK, ADP-Glo luminescence, 45 min; Potency, µM (top dose mostly 57.5 µM), inactives show top-dose activity change, negative = inhibition, most hits filed as inhibitors;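 further: plate controls were full PFK enzyme control for no effect and no enzyme control for full effect; nearly all actives have a fitted effect of over 60% in size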
Numbers without * were called inactive; ? = inconclusive; nt = not tested or not shown; [ ] = another dose, or the depositor's remark. Unless noted, the call rests on the fitted dose curve; in most records, active means well fitted curve in the direction sought with a large enough effect; inconclusive means small, poorly fitted or top-dose-only effect, or another doubt; inactive means no such curve, though single readings can be large; an effect the other way counts as inactive or inconclusive. Potency means the concentration at half of the fitted maximal effect.

SMILES	RGS12 GoLoco inh	IMPase Li cell	MBNL1 CUG block	Tb PFK inh-1	NPSR antagonist	TbPFK ATP	Tb PFK inh-2
S=c1[nH]nc(-c2cccnc2)n1/N=C/C=C/c1ccco1	7.8%	3.1%	16.2%	30.1µM*	-33.3%	6.01µM*	?
CC(C)CNCCc1ccccn1	4.1%[14.2 µM]	-0.9%	nt	nt	nt	nt	nt
S=C=NCc1ccccc1	-17.4%	28.8%	nt	nt	nt	nt	nt
CCOc1ccc(C(=O)OCC(=O)NCc2ccco2)cc1OCC	2.0%	-6.8%[38.3 µM]	-7.8%	?	-14.9%[46.1 µM]	?	-15.1%
C[C@H](CN(C)C)C(C#N)(c1ccccc1)c1ccccc1	-0.9%[14.2 µM]	22.7%	nt	nt	nt	nt	nt
FCCN(CCF)c1cccc(Cl)c1	6.5%	nt	-8.6%	19µM*	22.7%	8.49µM*	23.9µM*
CSCC[C@@H](N)P(C)(=O)O	-7.6%[14.2 µM]	-3.2%	nt	nt	nt	nt	nt
Fc1ccc(CCNCc2cccc(Cl)c2)cc1	-15.5%	-13.9%[38.3 µM]	-8.5%	-22.6%	0.0%[46.1 µM]	nt	nt
COC(=O)C1=C(c2ccc(OC)c(OC)c2)C[C@@H]2CC[C@H]1N2C(=O)NCc1ccco1	nt	nt	nt	-2.3%	nt	nt	nt
CN(C)C(=O)Cl	-24.5%	-11.7%	nt	nt	nt	nt	nt

Screening data as filed in PubChem BioAssay.
